Many of the other results were omitted from the sample, so hits are more common in it than they were.
TbPYK inhibitor: qHTS of Trypanosoma Brucei Inhibitors | pyruvate kinase (Trypanosoma brucei), Q57TT1 | TbPYK enzyme, Kinase-Glo Plus ATP luminescence, 45 min | Potency, µM (top dose mostly 76.8 µM), actives largely listed as inhibitors | 0.12% of 410,000 active | AID 624173, 2012; note: nearly all actives have a fitted effect of over 50% in size
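Assay buffer: 50 mM TEA pH 7.2, 100 mM KCl, 10 mM MgCl2, 0.05% BSA, 0.01% Tween-20. Pyruvate kinase from T. brucei plus substrate met compound, then ADP (130 uM final). Luminescence was read post 45 min RT.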
RE007 growth inh: qHTS Assay for Inhibitors of the HIV-1 protein Vpr | S. pombe RE007 Vpr strain, BacTiter-Glo ATP luminescence, 24 h | Potency, µM (top dose mostly 92.2 µM), hits mostly inhibitors | 0.21% of 360,000 active; active = well fitted falling curve with a large enough effect; inconclusive = small, poorly fitted or top-dose-only effect; inactive = no such curve, though single readings can be large or run the other way; note: nearly all actives have a fitted effect of over 50% in size
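Fission yeast strain RE007, carrying one chromosomally integrated HIV-1 vpr copy, was seeded at OD 0.01 in PMG+AL medium with 23 nL pinned compound. After 24 h at 30 °C and 99% humidity, viability was read by BacTiter-Glo luminescence.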
CHX counter: Cycloheximide Counterscreen for Small Molecule Inhibitors of Shiga Toxin; 12% of 300,000 active; max response, %; cell reporter, cycloheximide protein synthesis inhibition counterscreen; in the data active = max response mostly above about 13%, no sharp cut-off; inactive = mostly below about 14%; note: read at 38.3 µM for the half of the compounds with a filed dose
LmPK inh: qHTS Assay for Inhibitors of Leishmania Mexicana Pyruvate Kinase (LmPK); purified LmPK, Kinase-Glo ATP luminescence, 1 h; Q27686; 0.37% of 290,000 active; Potency, µM (doses to about 57.5 µM), most hits filed as inhibitors
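In 50 mM imidazole pH 7.2 with 7 mM MgCl2, LmPK (0.1 nM) turned over PEP (0.5 mM) and ADP (0.1 mM) for 1 h at room temperature. Luciferase read-out of ATP.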
Giardia FBPA inh: qHTS Assay for Inhibitors of Fructose-1,6-bisphosphate Aldolase from Giardia Lamblia | 0.71% of 290,000 active | AID 2451, 2010 | purified Giardia FBPA | Potency, µM (top dose mostly 59.6 µM), most hits filed as inhibitors | A8B2U2; note: nearly all actives have a fitted effect of over 55% in size
Target sequence (A8B2U2 whole entry, looked up): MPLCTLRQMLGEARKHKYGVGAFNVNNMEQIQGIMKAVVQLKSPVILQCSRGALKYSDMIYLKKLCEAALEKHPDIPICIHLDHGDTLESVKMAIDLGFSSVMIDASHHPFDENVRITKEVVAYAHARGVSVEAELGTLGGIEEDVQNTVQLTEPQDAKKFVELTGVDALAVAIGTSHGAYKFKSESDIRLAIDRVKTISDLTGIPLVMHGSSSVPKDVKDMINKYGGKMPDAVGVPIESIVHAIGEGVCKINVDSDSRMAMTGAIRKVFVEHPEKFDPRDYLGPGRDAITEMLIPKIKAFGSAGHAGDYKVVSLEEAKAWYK
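40 nM FBPA preincubated 10 min at RT with compound (up to 57.5 uM final), then substrate plus GAPDH/TPI/NAD/arsenate coupling and diaphorase/resazurin added. Fluorescence read after 20 min at RT, 525/598 nm.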
Shiga toxin inh: A qHTS for Small Molecule Inhibitors of Shiga Toxin | Vero cells, Shiga toxin protein synthesis inhibition reporter | inhibition, % at 38.7 µM | 9.2% of 290,000 active; in the data active = inhibition mostly above about 28%, no sharp cut-off; inactive = mostly below about 43%
Large screens that a line does not name were inactive; ! = a repeat was not active. Unless noted, calls come from the whole dose curve; as a rule, active = well fitted curve in the direction sought with a large enough effect; inconclusive = small, poorly fitted or top-dose-only effect, or another doubt; inactive = no such curve, though single readings can be large; an effect the other way counts as inactive or inconclusive.

CCOc1ccc2nc(NC(=O)c3nc(SC(C)C)ncc3Cl)sc2c1	none (no result: RE007 growth inh, CHX counter, LmPK inh, Giardia FBPA inh, Shiga toxin inh)
Cc1ccc(SCC(=O)NN2C(=O)c3ccccc3C2=O)cc1	none
CCOc1ccc(N/C(C)=C/C(=O)c2ccc3c(c2)OCCO3)cc1	CHX counter 56, Giardia FBPA inh inconclusive, Shiga toxin inh 60
COc1cccc(-c2ccc3ncnc(Nc4ccccc4)c3c2)c1	none (no result: TbPYK inhibitor, RE007 growth inh, CHX counter, LmPK inh, Shiga toxin inh)
COCCCN1C(=O)C(CC(=O)NC(c2ccccc2)c2ccccc2)CC(C(=O)N(C(C)C)C(C)C)=C1C (configuration not stated)	none (no result: CHX counter, LmPK inh, Giardia FBPA inh, Shiga toxin inh)
CC(C)CC(=O)Nc1ccc(N2CCOCC2)cc1	Shiga toxin inh 89
CC(C)(C)c1csc(NNC(=O)c2ccc(Cl)cc2)n1	CHX counter 29, Shiga toxin inh 64
COc1ccccc1OCc1cc(-c2ccccc2)no1	CHX counter 68, Shiga toxin inh 89
CCOC(=O)C1(CCc2ccccc2)CCN(C(=O)CN2CCOC2=O)CC1	CHX counter 21
O=C(Nc1nnc(Cc2c[nH]c3ccccc23)s1)c1ccc(Cl)cc1Cl	CHX counter 17, Shiga toxin inh 35
CS(=O)(=O)c1ccc(NC(=O)c2ccc3c(c2)S(=O)(=O)N=C2CCCCCN23)cc1	none (no result: CHX counter, LmPK inh, Giardia FBPA inh, Shiga toxin inh)
O=C(COc1ccc(C(=O)NCCc2ccccc2)cc1)Nc1ccccc1	none
COc1ccccc1N1CCN(C(=O)CSc2nc3ccccc3o2)CC1	CHX counter 41, Shiga toxin inh 111
O=C(OC(C(=O)Nc1cccc(C(F)(F)F)c1)c1ccccc1)C1CCCCC1 (configuration not stated)	none (no result: RE007 growth inh)
COc1ccc(CN2C[C@@H](CO)O[C@@H](n3cnc4c(N5CCOCC5)ncnc43)C2)cc1	none (no result: CHX counter, LmPK inh, Giardia FBPA inh, Shiga toxin inh)
Cc1ccc(Sc2ccc(S(=O)(=O)Nc3ccc(CC(=O)O)cc3)cc2)cc1C	none (no result: CHX counter, LmPK inh, Giardia FBPA inh, Shiga toxin inh)
Cc1ccc(OCC(=O)Nc2cc(C)on2)c([N+](=O)[O-])n1	CHX counter 35, Shiga toxin inh 105
Cc1cc(Br)ccc1NCc1ccccn1	CHX counter 31, Giardia FBPA inh inconclusive, Shiga toxin inh 67
C=CCN(CC=C)C(=O)c1cccc(OC2CCN(S(=O)(=O)N(C)C)CC2)c1	none
Clc1cccc(/C=N\Nc2nccs2)c1	CHX counter 20
CCOC(=O)c1ccc(N2CCOCC2)c(NC(=O)c2c(-c3ccccc3)noc2C)c1	none
CC(=O)c1csc(COc2ccc(Cl)cc2)n1	CHX counter 44, Shiga toxin inh 38
O=C1[C@H](Cc2ccccc2)NCCCC[C@H](c2ccco2)N1Cc1ccccc1	none (no result: CHX counter, LmPK inh, Giardia FBPA inh, Shiga toxin inh)
COc1ccc(NC(=O)CSc2nnc(NC(=O)c3ccc(S(=O)(=O)N4CCOCC4)cc3)s2)cc1	none
COc1ccc(-n2cnc3ccccc32)cc1	none
COc1ccccc1/C=N/NC(=O)c1cccc2ccccc12	none (no result: Shiga toxin inh)
O=C1c2ccccc2C(=O)N1CCn1c(=O)oc2ccccc21	CHX counter 31, Shiga toxin inh 41
CC1CCc2c(C(=O)Nc3ccccn3)csc2C1 (configuration not stated)	RE007 growth inh inconclusive, CHX counter 47.1, Shiga toxin inh 69.7
CC(=O)c1ccc(NC(=O)C2=CC(c3ccco3)=NS(=O)(=O)N2C)cc1	CHX counter 15
CCc1ccc(NC(=O)c2ccc3[nH]c(C)c(C)c3c2)cc1	none (no result: RE007 growth inh, CHX counter, LmPK inh, Giardia FBPA inh, Shiga toxin inh)
Cc1ccc(NCc2nc3ccccc3n2C)cc1C	CHX counter 46 (no result: Shiga toxin inh)
Cc1ccc(N/C=C/C(=O)c2ccc(C)cc2)cc1	CHX counter 64.8, Shiga toxin inh 123.9
COc1ccc(-c2cn(-c3ccc(C)cc3)c(S(=O)(=O)CC(=O)Nc3ccccc3)n2)cc1	none (no result: RE007 growth inh, CHX counter, LmPK inh, Giardia FBPA inh, Shiga toxin inh)
CCc1cccc(NC(=O)CCS(=O)(=O)c2cc3c4c(c2)CCN4C(=O)CC3)c1	none (no result: RE007 growth inh, CHX counter, LmPK inh, Giardia FBPA inh, Shiga toxin inh)
CC(=O)Nc1ccc(S(=O)(=O)Nc2cccc(-c3ccc(N4CCCCCC4)nn3)c2)cc1	none (no result: RE007 growth inh, CHX counter, LmPK inh, Giardia FBPA inh, Shiga toxin inh)
O=C(c1cc(COc2ccc(F)cc2F)on1)N1CC2C[C@@H]3CC1C[C@H](C2)C3	CHX counter 43, Shiga toxin inh 115
CC1CC(C)CN(C(CCc2ccccc2)C(=O)NC2CCCCC2)C1 (configuration not stated)	none (no result: CHX counter, LmPK inh, Giardia FBPA inh, Shiga toxin inh)
Cc1ccc(C(=O)NCCc2ccc(Cl)cc2)cc1-n1c(C)nc2cccnc21	none (no result: RE007 growth inh, CHX counter, LmPK inh, Giardia FBPA inh, Shiga toxin inh)
c1ccc2c(Nc3nc4c(s3)CCCC4)cccc2c1	TbPYK inhibitor inconclusive, CHX counter 45, Shiga toxin inh 112 (no result: Giardia FBPA inh)
COc1ccc2nc(/C=N/NC(=O)[C@@H]3CCCN3C(=O)OC(C)(C)C)ccc2c1	CHX counter 46, Shiga toxin inh 76
CC(C)(C)c1ccc(C(=O)NCCOc2ccccc2F)cc1	Shiga toxin inh 34
Cc1nc(-c2ccc(NC(=O)c3ccccc3C)cc2)cs1	CHX counter 31, LmPK inh inconclusive, Shiga toxin inh 61
Cc1cc(C(=O)Nc2ccc(C(=O)O)cc2)c(C)o1	none
CC(=O)Nc1ccc(C(=O)CN2C(=O)NC3(CCOc4ccccc43)C2=O)c(F)c1 (configuration not stated)	none (no result: CHX counter, LmPK inh, Giardia FBPA inh, Shiga toxin inh)
CC(C)CCOc1ccc(C(=O)O)cc1	none
Cc1cc(/C=C2\SC(=S)NC2=O)c(C)n1-c1cccc(O)c1	CHX counter 41, Shiga toxin inh 64
CCCOc1ccc(/C=N/NC(=O)CSc2ccccn2)cc1OC	CHX counter 36, Shiga toxin inh 85
C=C1CCN(C(CC(C)C)C(=O)NN2CCOCC2)S(=O)(=O)c2ccccc21 (configuration not stated)	none (no result: TbPYK inhibitor, RE007 growth inh, LmPK inh)
N#CCSc1ncnc2ccccc12	none
Cc1ccnc(NC(=O)Nc2cccc(F)c2)n1	CHX counter 28, Shiga toxin inh 79
O=C(NC1CC1)c1cc2cc3ccccc3nc2s1	CHX counter 41, Shiga toxin inh 99
Clc1ncccc1-c1nnn(-c2ccccc2Br)n1	CHX counter 34, Shiga toxin inh 73
c1ccc(COc2ccc(-c3cc4nc(NCCN5CCOCC5)ccn4n3)cc2)cc1	none (no result: CHX counter, LmPK inh, Giardia FBPA inh, Shiga toxin inh)
Cc1cc(C)c2oc(C(=O)Nc3c(C)n(C)n(-c4ccccc4)c3=O)cc(=O)c2c1	none (no result: RE007 growth inh, CHX counter, LmPK inh, Giardia FBPA inh, Shiga toxin inh)
COc1ccc(C(=O)CC(=O)C(=O)Nc2cc(C)ccc2C)cc1	none

Screening data from PubChem BioAssay.
